{"source": "PubChem BioAssay (NCI)", "note": "Compounds without any hit were thinned out: in the full panel of roughly 83,000, 20% have a hit.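 Assay: single dose, 48 h. Readout: percent growth (0 = no net growth; negative = cell death). Active: <10.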 Active and inactive are the calls of the source."}
{"tested_on": "SK-OV-3 ovarian", "test": "NCI-60 one-dose screen, 48 h (100 = growth as untreated, 0 = no growth, -100 = all killed)", "details": "10 µM unless noted", "procedure": "Growth inhibition of the SK-OV-3 human tumor cell line is measured as a screen for anti-cancer activity. Cells are grown in 96 well plates and exposed to the test compound for 48 hours. Compounds are tested at a single concentration, which is 10^-5 M for most compounds. The reported endpoint is percent growth (GI% or GIPRCNT), where numbers from 0 - 100% represent growth inhibition, and numbers from -100% - 0 represent cell death. For example, a value of 40 represents 60% growth inhibition. A value of 0 means no net growth occurred over the course of the experiment. A value of -40 indicates 40% of cells at the beginning of the experiment died by the end of the experiment. A value of -100 means all cells are dead at the end of the experiment.\nNCI-60 Human Tumor Cell Lines Screen was performed using the standard one-dose NCI protocol, which is described in more detail at https://dtp.cancer.gov/discovery_development/nci-60/default.htm.\nCompounds with GIPRCNT values below 10 were considered active. Activity score was based on GIPRCNT using the following formula: […]\nScore is 0 for GIPRCNT values of 100 or above, 50 for GIPRCNT values of 0, and 100 for GIPRCNT values of -100."}
{"smiles": "Cc1ccc(-c2onc3c(=O)[nH]nc(-c4ccccc4)c23)cc1", "growth": "14.9% (inactive)"}
{"smiles": "Cc1nc2c3c(-c4ccccc4)c(-c4ccccc4)oc3ncn2n1", "growth": "93% (inactive)"}
{"smiles": "COc1ccc2c(c1)O/C(=C\\c1cccc(OCC(=O)Nc3nc4c(s3)CCCC4)c1)C2=O", "growth": "90.9% (inactive)"}
{"smiles": "C(=C\\c1nccc2c1[nH]c1ccccc12)/c1ccccc1", "growth": "24.7% (inactive)"}
{"smiles": "COc1cc2c(cc1-c1c(C)noc1C)ncc1nc(-c3ccccn3)n([C@H](C)COC(F)F)c12", "growth": "9.97% (active)"}
{"smiles": "Cn1cc(-c2nonc2-c2cn(C)c3ccc(F)cc23)c2cc(F)ccc21", "growth": "45.1% (inactive)"}
{"smiles": "CNC(=O)c1cc(Oc2ccc(NC(=O)Nc3ccc(Cl)c(SC)c3)c(F)c2)ccn1", "growth": "79.5% (inactive)"}
{"smiles": "CSc1nc2c(c(=O)[nH]1)C1(C(=O)Nc3ccccc31)c1c(nc(SC)[nH]c1=O)N2", "growth": "114% (inactive)"}
{"smiles": "Cn1c(=O)c2c(nc3n(-c4ccc(Cl)cc4Cl)c(Sc4nc(-c5ccccc5)c(C#N)c(=O)[nH]4)cn23)n(C)c1=O", "growth": "39.7% (inactive)"}
{"smiles": "C=CCSSC1N=CNc2nc[nH]c21", "note": "(stereo not given)", "growth": "8.8% (active)"}
{"smiles": "COc1cccc(Nc2nc(SC)nc(-c3cccc([N+](=O)[O-])c3)c2C#N)c1", "growth": "31.3% (inactive)"}
{"smiles": "COc1cc(C(=O)Oc2ccccc2OC(=O)c2cc(OC)c(OC)c(OC)c2)cc(OC)c1OC", "growth": "84.9% (inactive)"}
{"smiles": "COC(=O)c1ccc(Cn2cnc3c(N)ncnc32)cc1", "growth": "107% (inactive)"}
{"smiles": "N#CCCN=Nc1c(O)[nH]c2ccc([N+](=O)[O-])cc12", "growth": "86% (inactive)"}
{"smiles": "Cc1ncc(C(=O)Nc2ccc(CN3CCN(C)CC3)c(C(F)(F)F)c2)cc1C#Cc1cnc2cccnn12", "growth": "22.9% (inactive)"}
{"smiles": "CCOC(=O)n1cc(-c2nonc2-c2cn(C)c3ncccc23)c2cc(F)ccc21", "growth": "85.8% (inactive)"}
{"smiles": "O=C(CCl)Oc1ccc(-c2ccccc2)c(Br)c1", "growth": "104% (inactive)"}
{"smiles": "CCCCn1c(-c2ccc(C(=O)O/N=C(\\N)c3ccc4c(c3)OCO4)cc2)nc(-c2ccccc2)c1-c1ccccc1", "growth": "89.5% (inactive)"}
{"smiles": "O=C1c2cc3c(cc2-c2c1c1cc(F)c(F)cc1c(=O)n2CCCn1ccnc1)OCO3", "growth": "6.12% (active)"}
{"smiles": "CCc1nc(N)nc(N)c1C#CC(C)c1ccc(-c2ccncc2)cc1Cl", "note": "(stereo not given)", "growth": "33% (inactive)"}
{"smiles": "Clc1ccc2c(NCCNc3nc(N4CCCCC4)nc4ccccc34)ccnc2c1", "growth": "-2.73% (active)"}
{"smiles": "O=C(COc1cccc(/C=C2\\COc3ccc(Cl)cc3C2=O)c1)c1ccc(Cl)cc1", "growth": "99% (inactive)"}
{"smiles": "O=C(Cn1cccc(Nc2ccccc2)c1=O)Nc1ccccc1", "growth": "104% (inactive)"}
{"smiles": "O=C1Nc2c(ccc(Cl)c2Cl)/C1=C\\c1ccc(C(F)(F)F)cc1", "growth": "88.2% (inactive)"}
{"smiles": "O=[N+]([O-])c1ccccc1/C=N\\NC(=S)N/N=C/c1ccccc1[N+](=O)[O-]", "growth": "69.1% (inactive)"}
{"smiles": "O=C1Nc2c(ccc(Cl)c2Cl)/C1=C\\c1cc(C(F)(F)F)cc(C(F)(F)F)c1", "growth": "59.9% (inactive)"}
{"smiles": "Cc1cc(Nc2ccc(C)c(Cl)c2)n2nc(C(F)(F)F)nc2n1", "growth": "-50.5% (active)"}
{"smiles": "O=C1c2cc3c(cc2-c2c1c1ccc(Cl)cc1c(=O)n2CCCN1CCOCC1)OCO3", "growth": "33.4% (inactive)"}
{"smiles": "COc1ccc(C2Nc3c(c(C(C)(C)C)nn3-c3ccccc3)C(=O)CS2)cc1", "note": "(stereo not given)", "growth": "106% (inactive)"}
{"smiles": "CC(=O)Nc1ccc(S(=O)(=O)Nc2cccc(-c3nc(-c4ccc(NC(=O)c5cccnc5)cc4Cl)no3)c2)cc1", "growth": "20.9% (inactive)"}
{"smiles": "Clc1ccc2c(NCCCCNc3nc(N4CCCCC4)nc4ccccc34)ccnc2c1", "growth": "50.8% (inactive)"}
{"smiles": "CCN(CC)c1ccc(/C=N\\NC(=O)/C=C/C=C/c2ccc3c(c2)OCO3)c(O)c1", "growth": "39.5% (inactive)"}
{"smiles": "COc1cccc(/C=C2\\SC(=Nc3ccc(NC(C)=O)cc3)NC2=O)c1OC", "growth": "91.3% (inactive)"}
{"smiles": "Nc1n[nH]c2ccc([C@@H]3Nc4ccc5[nH]ncc5c4[C@H]4C5C=CC(C5)[C@@H]34)cc12", "note": "(stereo not given in full)", "growth": "42.6% (inactive)"}
{"smiles": "O=c1cc(/C(=C2/C=CC=N2)c2ccc[nH]2)c2cc(Cl)ccc2o1", "growth": "34.8% (inactive)"}
{"smiles": "COc1cc(/C=C/c2cc(/C=C/c3ccc(O)c(OC)c3)n(-c3c(C)cccc3C)c(=O)n2)ccc1O", "growth": "-37.7% (active)"}
{"smiles": "COC(=O)c1ccc(NC(=O)c2ccc(-c3cccc([N+](=O)[O-])c3)o2)cc1", "growth": "98.1% (inactive)"}
{"smiles": "NC(=O)c1cc(I)ccc1NC(=O)/C=C/c1ccccc1Cl", "growth": "4.87% (active)"}
{"smiles": "COc1ccc(/C=C/c2nc3ccccc3nc2/C=C/c2ccc(OC)cc2)cc1", "growth": "102% (inactive)"}
{"smiles": "CS(=O)(=O)c1ccc(-n2nc(-c3ccc(Br)cc3)c3ccccc3c2=O)cc1", "growth": "94.3% (inactive)"}
